Results as given in PubChem BioAssay (Tox21).
“And” between values parts separate entries of the source, which are not always exact repeats. Equal entries are not always repeated. Inconclusive results are not listed. The source made the active and inactive calls. Unless noted, the call rests on the fitted dose curve; in most records, active means well fitted curve in the direction sought with a large enough effect in the repeat runs; inconclusive means weak or mixed curves; inactive means no such curve, though single readings can be large; an effect the other way counts as inactive or inconclusive.

Experiments:
[1] = qHTS assay to identify small molecule agonists of the estrogen receptor alpha (ER-alpha) signaling pathway in the presence of an antagonist - cell viability counter screen (AID 1259386);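 further: cells exposed to compounds for 22 h at 37 °C before the viability read; nearly all actives have a fitted effect of over 30% in size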; further: potency means the concentration at half of the fitted maximal effect
Summary of the method: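 VM7Luc4E2, stripped-serum pre-culture 5 d; 24hr plating; +ICI-182,780 10.0nM final; cpds 15 conc, 22hr, 37C/5% CO2; CellTiter-Fluor added at 21hr, fluorescence 1hr later.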

[2] = target: Progesterone receptor (Homo sapiens) (UniProt P06401); assay: qHTS assay to identify small molecule antagonists of the progesterone receptor (PR) signaling pathway (AID 1346795; active means well fitted inhibition curve with a large enough effect in the signal ratio in the repeat runs, not every such curve was filed as active; the % refers to the signal ratio; further: potency means the concentration at half of the fitted maximal effect)
Summary of the method: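 PR-UAS-bla HEK293T cells with beta-lactamase reporter under UAS control, in 2% charcoal-stripped FBS, treated with compounds plus 1 nM promegestone (R5020, final) for 16 hr at 37C. Read-out: FRET beta-lactamase substrate fluorescence after 2 hr at room temperature.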

[3] = qHTS assay to identify small molecule antagonists of the progesterone receptor (PR) signaling pathway - cell viability counter screen (AID 1346798); further: nearly all actives have a fitted effect of over 50% in size; further: potency means the concentration at half of the fitted maximal effect
Summary of the method: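 PR-UAS-bla HEK293T cells, 3,000/well in 2% charcoal-stripped FBS medium, dosed with compounds plus R5020 agonist and incubated 16 h at 37C. Viability then measured in the same wells by CellTiter-Glo luminescence after 30 min at RT.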

[4] = qHTS assay to identify small molecule agonists of the progesterone receptor (PR) signaling pathway - cell viability counter screen (AID 1346799; calls by dose curve; further: nearly all actives have a fitted effect of over 45% in size)
Summary of the method: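 Counter screen in the PR-UAS-bla HEK293T wells (2% charcoal-stripped FBS, 16 h compound exposure at 37 C) after the bla read. CellTiter-Glo added, 30 min at room temperature, luminescence read as cell viability.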

[5] = qHTS assay to identify small molecule antagonists of the TGF-beta/Smad signaling pathway - cell viability counter screen (AID 1346824); further: nearly all actives have a fitted effect of over 50% in size
Summary of the method: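 SBE-bla HEK 293T cells were plated overnight at 37 C, then given compounds in DMSO plus TGF-beta1 (added as 0.25 ng/mL solution) for 5 hr. After the bla read, CellTiter-Glo was added to the same wells and luminescence read after 30 min at room temperature.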

[6] = qHTS assay to identify small molecule agonists of the TGF-beta/Smad signaling pathway - cell viability counter screen (AID 1346829); further: top concentration of the series differs between compounds; nearly all actives have a fitted effect of over 45% in size
Summary of the method: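 CellTiter-Glo luminescence readout; SBE-bla HEK 293T cells, overnight plating, compound 5 hr at 37 C/5% CO2, then bla substrate 2 hr RT, then CellTiter-Glo 30 min RT.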

[7] = qHTS assay to identify small molecule agonists of the TGF-beta/Smad signaling pathway (AID 1346859; active means well fitted activation curve with a large enough effect in the signal ratio in the repeat runs, not every such curve was filed as active; the % refers to the signal ratio; further: series mostly up to about 77 µM)
Summary of the method: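 SBE-bla HEK293T cells plated overnight, then compound exposure for 5 h at 37 C. Beta-lactamase reporter read with LiveBLAzer B/G FRET substrate after 2 h at room temperature, fluorescence at 405 nm excitation, 460/530 nm emission.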

[8] = Human pregnane X receptor (PXR) small molecule agonists, qHTS cell viability counter screen (AID 1346977); further: nearly all actives have a fitted effect of over 50% in size; further: potency means the concentration at half of the fitted maximal effect
Summary of the method: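 PXR-Luc HepG2 cells (2,000/well, 5% charcoal-stripped FBS) preincubated 5 hr, then exposed to compounds 24 hr at 37 C. Viability read in the same wells by CellTiter-Fluor fluorescence, reagent added at 23 hr, 1 hr incubation.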

[9] = Caspase-3/7 induction in HepG2 cells by small molecules, qHTS assay (AID 1346978); further: nearly all actives have a fitted effect of over 15% in size
Summary of the method: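 Wild-type HepG2 cells (2,000/well) were settled 5 h at 37 C, 5% CO2, then exposed to compounds in DMSO for 17 h. Caspase-3/7 activity was read by luminescence 30 min after adding Caspase-Glo 3/7 reagent at room temperature.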

[10] = Caspase-3/7 induction in CHO-K1 cells by small molecules, qHTS cell viability counter screen (AID 1346979); further: nearly all actives have a fitted effect of over 35% in size; further: potency means the concentration at half of the fitted maximal effect
Summary of the method: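 Wild-type CHO-K1 cells (1,500/well) treated with compound after 5 h plating; after 16 h at 37C, viability read as CellTiter-Fluor fluorescence following 1 h reagent incubation, in the same wells as the caspase read.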

[11] = Caspase-3/7 induction in CHO-K1 cells by small molecules, qHTS assay (AID 1346980); further: nearly all actives have a fitted effect of over 15% in size
Summary of the method: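 Wild-type cells were seeded at 1,500 per well and settled 5 hr at 37 C, 5% CO2, then exposed to DMSO-dissolved compounds for 17 hr. Caspase-Glo 3/7 reagent was added, and luminescence was read after 30min at room temperature.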

[12] = Caspase-3/7 induction in HepG2 cells by small molecules, qHTS cell viability counter screen (AID 1346981); further: nearly all actives have a fitted effect of over 30% in size; further: potency means the concentration at half of the fitted maximal effect
Summary of the method: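 HepG2, WT, 2,000 cells/well; 5 hr pre-incubation 37 C/5% CO2; compound pin-transferred from DMSO; 16 hr exposure; CellTiter-Fluor, 1 hr; fluorescence read.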

[13] = target: Nuclear receptor subfamily 1 group I member 2 (Homo sapiens) (UniProt O75469); assay: Human pregnane X receptor (PXR) small molecule agonists, qHTS assay (AID 1346982); further: nearly all actives have a fitted effect of over 35% in size; further: potency means the concentration at half of the fitted maximal effect
Summary of the method: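 Luciferase signal from ONE-Glo (30 min, room temperature) measured activation of hPXR-driven CYP3A4 reporter expression in PXR-Luc HepG2 cells treated with compounds for 24 hr at 37 C.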

[14] = target: Acetylcholinesterase (Homo sapiens) (UniProt P22303); assay: Acetylcholinesterase (AChE) small molecule antagonists: colormetric cell-based qHTS assay (AID 1347395; calls by dose curve; further: nearly all actives have a fitted effect of over 30% in size; further: potency means the concentration at half of the fitted maximal effect)
Summary of the method: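 SH-SY5Y cells attached overnight, exposed to compound 30 min at 37 C, then given DTNB/acetylthiocholine; after 90 min at 37 C, colorimetric thiocholine read gives cellular AChE activity.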

[15] = target: Acetylcholinesterase (Homo sapiens) (UniProt P22303); assay: Acetylcholinesterase (AChE) small molecule antagonists: enzyme-based qHTS assay (AID 1347397; calls by dose curve; further: nearly all actives have a fitted effect of over 55% in size); settings: Potency: AChE enzyme activity inhibition
Summary of the method: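 Human recombinant acetylcholinesterase; substrate acetylthiocholine; thiocholine quantified with DTNB (colorimetric). Compound preincubation 30 min RT; reaction 10 min RT.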

[16] = target: Thyrotropin-releasing hormone receptor (Homo sapiens) (UniProt P34981); assay: qHTS assay to identify small molecule agonists of the thyrotropin-releasing hormone receptor (TRHR) signaling pathway (AID 1346891; calls by dose curve; further: series mostly up to about 58 µM)
Summary of the method: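 HEK293 cells expressing TRHR plated 18 h at 37 C/5% CO2, calcium dye-loaded 2 h at 37 C, then compound added (agonist mode); kinetic calcium fluorescence read 3 min at 1 s intervals; 15 concentrations in triplicate.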

[17] = target: Thyrotropin-releasing hormone receptor (Homo sapiens) (UniProt P34981); assay: qHTS assay to identify small molecule antagonists of the thyrotropin-releasing hormone receptor (TRHR) signaling pathway (AID 1346877; active means well fitted inhibition curve with a large enough effect in the repeat runs, not every such curve was filed as active; further: series mostly up to about 51 µM)
Summary of the method: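 Intracellular calcium fluorescence, read kinetically every second over 3 min, reports TRH-evoked signalling in HEK293 cells carrying TRHR. Test compounds were added 5 min ahead of a 1 nM TRH challenge.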

[18] = target: Nuclear receptor subfamily 1 group I member 2 (Rattus norvegicus) (UniProt Q9R1A7); assay: Rat pregnane X receptor (rPXR) activation by small molecules, qHTS assay (AID 1346983); settings: rPXR luciferase reporter cells, One-Glo luminescence, 24 h; max activation: hits give high values; further: nearly all actives have a fitted effect of over 20% in size
Summary of the method: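 Cell-based rPXR luciferase reporter assay, 2,000 cells per well, rested 5hr at 37 C before compound addition in DMSO, then 24 hr at 37 C. One-Glo reagent was added and luminescence read after 30 min at room temperature.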

[19] = target: Nuclear receptor subfamily 1 group I member 2 (Homo sapiens) (UniProt O75469); assay: Human pregnane X receptor (PXR) activation by small molecules, qHTS assay (AID 1346985); further: nearly all actives have a fitted effect of over 40% in size
Summary of the method: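 DPX-2 cells (HepG2 co-transfected with a PXR response element and a CYP3A4-promoter luciferase construct) were seeded at 2,000 per well, rested 5 hr at 37C, then exposed to DMSO-dissolved compounds for 24 hr. Activation was read as luciferase luminescence.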
On the % scale 0 is the no-effect control and ±100 the full control effect.

Chain of Thyrotropin-releasing hormone receptor (Homo sapiens) (P34981 whole entry, looked up): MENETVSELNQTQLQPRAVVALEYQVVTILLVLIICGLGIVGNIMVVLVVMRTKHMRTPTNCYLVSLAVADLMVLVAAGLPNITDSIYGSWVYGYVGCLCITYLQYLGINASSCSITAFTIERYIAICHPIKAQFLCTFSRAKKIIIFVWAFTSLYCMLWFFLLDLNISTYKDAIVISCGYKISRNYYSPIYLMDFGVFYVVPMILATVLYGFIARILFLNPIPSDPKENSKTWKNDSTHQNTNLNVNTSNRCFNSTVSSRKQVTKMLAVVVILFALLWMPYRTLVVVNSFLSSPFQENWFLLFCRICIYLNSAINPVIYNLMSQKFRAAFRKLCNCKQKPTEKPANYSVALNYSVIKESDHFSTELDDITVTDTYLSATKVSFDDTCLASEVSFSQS
Chain of Nuclear receptor subfamily 1 group I member 2 (Homo sapiens) (O75469 whole entry, looked up): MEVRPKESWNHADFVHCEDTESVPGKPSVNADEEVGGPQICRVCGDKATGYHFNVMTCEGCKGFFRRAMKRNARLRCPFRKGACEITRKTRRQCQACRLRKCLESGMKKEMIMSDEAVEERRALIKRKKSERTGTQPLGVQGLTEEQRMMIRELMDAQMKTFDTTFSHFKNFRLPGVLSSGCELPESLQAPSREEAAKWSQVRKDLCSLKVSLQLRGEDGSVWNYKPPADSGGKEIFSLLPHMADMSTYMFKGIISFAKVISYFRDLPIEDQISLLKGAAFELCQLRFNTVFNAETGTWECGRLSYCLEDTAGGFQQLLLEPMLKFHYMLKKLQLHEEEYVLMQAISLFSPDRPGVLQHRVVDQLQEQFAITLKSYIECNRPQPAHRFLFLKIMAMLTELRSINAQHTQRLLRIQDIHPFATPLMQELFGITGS
Chain of Acetylcholinesterase (Homo sapiens) (P22303 whole entry, looked up): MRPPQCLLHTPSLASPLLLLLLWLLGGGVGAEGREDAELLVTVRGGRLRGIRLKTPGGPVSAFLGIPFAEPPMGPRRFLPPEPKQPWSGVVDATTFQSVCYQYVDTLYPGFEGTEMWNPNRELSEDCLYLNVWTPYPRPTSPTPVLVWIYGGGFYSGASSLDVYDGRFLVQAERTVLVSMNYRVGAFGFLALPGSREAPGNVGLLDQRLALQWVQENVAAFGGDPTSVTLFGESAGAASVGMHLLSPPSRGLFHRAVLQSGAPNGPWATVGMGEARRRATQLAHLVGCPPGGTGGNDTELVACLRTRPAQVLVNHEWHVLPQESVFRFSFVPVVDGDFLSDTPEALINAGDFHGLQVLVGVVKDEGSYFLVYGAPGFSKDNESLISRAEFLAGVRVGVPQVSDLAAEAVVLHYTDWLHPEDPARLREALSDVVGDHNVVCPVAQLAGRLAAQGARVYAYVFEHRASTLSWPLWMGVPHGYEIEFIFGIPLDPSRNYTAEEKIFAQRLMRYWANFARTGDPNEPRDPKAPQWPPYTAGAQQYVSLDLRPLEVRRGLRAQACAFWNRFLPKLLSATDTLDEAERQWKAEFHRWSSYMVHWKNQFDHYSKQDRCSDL
Chain of Progesterone receptor (Homo sapiens) (P06401 whole entry, looked up): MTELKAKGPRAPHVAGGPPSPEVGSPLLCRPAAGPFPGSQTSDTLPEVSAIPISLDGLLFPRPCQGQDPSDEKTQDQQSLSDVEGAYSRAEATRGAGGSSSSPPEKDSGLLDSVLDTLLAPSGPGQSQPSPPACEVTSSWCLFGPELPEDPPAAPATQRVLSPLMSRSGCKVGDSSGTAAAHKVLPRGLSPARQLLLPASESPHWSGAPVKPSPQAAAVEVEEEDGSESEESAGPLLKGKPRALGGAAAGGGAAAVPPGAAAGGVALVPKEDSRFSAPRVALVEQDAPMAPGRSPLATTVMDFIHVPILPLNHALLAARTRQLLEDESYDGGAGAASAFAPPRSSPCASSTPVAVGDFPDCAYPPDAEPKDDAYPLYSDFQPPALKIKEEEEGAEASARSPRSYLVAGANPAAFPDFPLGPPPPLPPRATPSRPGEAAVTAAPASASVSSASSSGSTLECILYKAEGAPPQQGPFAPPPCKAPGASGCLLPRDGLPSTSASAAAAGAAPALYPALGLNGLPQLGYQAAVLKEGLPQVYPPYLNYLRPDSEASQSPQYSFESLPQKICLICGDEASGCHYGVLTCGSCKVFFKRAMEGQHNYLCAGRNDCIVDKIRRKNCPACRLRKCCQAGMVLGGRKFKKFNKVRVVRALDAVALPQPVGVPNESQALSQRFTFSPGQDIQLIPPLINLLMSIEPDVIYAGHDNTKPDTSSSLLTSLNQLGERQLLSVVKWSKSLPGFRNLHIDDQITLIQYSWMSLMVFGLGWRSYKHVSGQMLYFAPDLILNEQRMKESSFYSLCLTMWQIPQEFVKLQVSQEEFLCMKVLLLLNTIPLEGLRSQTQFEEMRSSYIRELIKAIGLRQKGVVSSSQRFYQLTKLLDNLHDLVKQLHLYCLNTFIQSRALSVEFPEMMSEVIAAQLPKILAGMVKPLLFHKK
Chain of Nuclear receptor subfamily 1 group I member 2 (Rattus norvegicus) (Q9R1A7 whole entry, looked up): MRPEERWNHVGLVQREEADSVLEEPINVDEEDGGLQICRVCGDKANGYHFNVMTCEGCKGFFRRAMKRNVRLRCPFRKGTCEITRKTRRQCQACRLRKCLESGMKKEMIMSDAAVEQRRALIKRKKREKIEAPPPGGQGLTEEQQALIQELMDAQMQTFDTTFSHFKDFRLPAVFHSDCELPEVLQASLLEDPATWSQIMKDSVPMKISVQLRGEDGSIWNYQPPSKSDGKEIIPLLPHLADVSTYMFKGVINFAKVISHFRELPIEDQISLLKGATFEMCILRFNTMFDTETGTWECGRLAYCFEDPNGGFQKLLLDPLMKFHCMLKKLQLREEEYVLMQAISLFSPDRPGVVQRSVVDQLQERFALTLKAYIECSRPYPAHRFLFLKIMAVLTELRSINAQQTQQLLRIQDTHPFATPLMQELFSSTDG

C=COC(C)=O
inactive: Potency [1] | Potency [2] | Potency [3] | Potency [4] | Potency [5] | Potency [6] | outcome [7] | Potency [8] | Potency [9] | Potency [10] | Potency [11] | Potency [12] | Potency [13] | Potency [14] | Potency [15]

NNC(=O)c1cccnc1
active: Potency [13] 27.4 µM
inactive: Potency [1] | Potency [2] | Potency [4] | Potency [5] | Potency [6] | outcome [7] | Potency [16] | Potency [8] | Potency [9] | Potency [10] | Potency [11] | Potency [12] | Potency [14] | Potency [15]

O=S1(=O)OC(c2cc(Br)c(O)c(Br)c2)(c2cc(Br)c(O)c(Br)c2)c2ccccc21
inactive: Potency [2] | Potency [5] | Potency [6] | outcome [7] | Potency [16] | Potency [9] | Potency [11] | Potency [13] | Potency [14] | Potency [15]
active: Potency [1] 22.3 µM | Potency [8] 12.5 µM | Potency [10] 25 µM | Potency [12] 25 µM

BrCC(Br)C1CCC(Br)C(Br)C1 (stereo not given)
active: Potency [13] 48.3 µM
inactive: Potency [1] | Potency [3] | Potency [4] | Potency [6] | outcome [7] | Potency [17] | Potency [16] | Potency [8] | Potency [9] | Potency [10] | Potency [11] | Potency [12] | Potency [14] | Potency [15]

CCBr
inactive: Potency [1] | Potency [3] | Potency [4] | Potency [5] | Potency [6] | outcome [7] | Potency [17] | Potency [16] | Potency [8] | Potency [9] | Potency [10] | Potency [11] | Potency [12] | Potency [13] | Potency [14] | Potency [15]

Clc1cccc(SC2CCNCC2)n1
inactive: Potency [1] | Potency [3] | Potency [4] | Potency [5] | Potency [6] | outcome [7] | Potency [8] | Potency [9] | Potency [10] | Potency [11] | Potency [12] | Potency [14] | Potency [15]

COC(C)(C)CCC[C@H](C)C/C=C/C(C)=C/C(=O)OC(C)C
active: Potency [13] 24.3 µM
inactive: Potency [1] | Potency [2] | Potency [5] | Potency [6] | outcome [7] | Potency [17] | Potency [16] | Potency [8] | Potency [9] | Potency [10] | Potency [11] | Potency [12] | Potency [14] | Potency [15]

CC[C@H]1C[C@H]2[C@@H]3CCC4=CC(=O)CC[C@@H]4[C@H]3CC[C@]2(C)[C@H]1O
inactive: Potency [1] | Potency [3] | Potency [5] | Potency [6] | outcome [7] | Potency [8] | Potency [9] | Potency [10] | Potency [11] | Potency [12] | Potency [14] | Potency [15]
active: Potency [13] 9.44 µM

CC(C)(C)C(O)C(Oc1ccc(Cl)cc1)n1cncn1 (stereo not given)
inactive: Potency [1] | Potency [5] | Potency [6] | outcome [7] | Potency [17] | Potency [16] | Potency [8] | Potency [9] | Potency [10] | Potency [11] | Potency [12] | Potency [14] | Potency [15]
active: Potency [3] 54.5 µM | Potency [13] 4.33 µM

CCCCC(O)(Cn1cncn1)c1ccc(Cl)cc1Cl (stereo not given)
inactive: Potency [1] | Potency [5] | Potency [6] | outcome [7] | Potency [17] | Potency [16] | Potency [11] | Potency [14] | Potency [15]
active: Potency [2] 17.2 µM | Potency [13] 24.3 µM

CCOP(=O)(OCC)Oc1ccc([N+](=O)[O-])cc1
active: Potency [2] 17.4 µM and 17.2 µM
inactive: Potency [1] | Potency [3] | Potency [4] | Potency [5] | Potency [6] | outcome [7] | Potency [8] | Potency [9] | Potency [10] | Potency [11] | Potency [12]

O=S(=O)(Cl)c1ccccc1
inactive: Potency [1] | Potency [2] | Potency [3] | Potency [4] | Potency [5] | Potency [6] | outcome [7] | Potency [8] | Potency [9] | Potency [10] | Potency [11] | Potency [12] | Potency [13] | Potency [14] | Potency [15]

C#CCOC(C(=O)OCCN(C)C)(c1ccccc1)c1ccccc1
inactive: Potency [1] | Potency [2] | Potency [3] | Potency [4] | Potency [5] | Potency [6] | outcome [7] | Potency [8] | Potency [9] | Potency [10] | Potency [11] | Potency [12] | max activation [18] -6.97% | Potency [19]

COc1c(C(C)(C)C)cc([N+](=O)[O-])c(C)c1[N+](=O)[O-]
inactive: Potency [1] | Potency [3] | Potency [4] | Potency [5] | Potency [6] | outcome [7] | Potency [8] | Potency [9] | Potency [10] | Potency [11] | Potency [12] | Potency [15]
active: Potency [13] 9.61 µM

Cl/C=C\C[N+]12CN3CN(CN(C3)C1)C2
inactive: Potency [1] | Potency [2] | Potency [3] | Potency [4] | Potency [5] | Potency [6] | outcome [7] | Potency [17] | Potency [16] | Potency [8] | Potency [9] | Potency [10] | Potency [11] | Potency [12] | Potency [13] | Potency [15]

COP(=S)(Oc1cc(Cl)c(Br)cc1Cl)c1ccccc1 (stereo not given)
active: Potency [13] 24.3 µM | Potency [14] 63.3 µM
inactive: Potency [1] | Potency [3] | Potency [5] | Potency [6] | outcome [7] | Potency [17] | Potency [16] | Potency [8] | Potency [9] | Potency [11] | Potency [12]

CN1C(=O)C(O)N=C(c2ccccc2)c2cc(Cl)ccc21 (stereo not given)
active: Potency [13] 28.3 µM
inactive: Potency [1] | Potency [2] | Potency [3] | Potency [5] | Potency [6] | outcome [7] | Potency [8] | Potency [9] | Potency [10] | Potency [11] | Potency [12] | max activation [18] -0.547% | Potency [14] | Potency [15]
